Test in all cases: NCI-60 one-dose screen, 48 h (100 = growth as untreated, 0 = no growth, -100 = all killed)
The subject of assay [1] is NCI-H23 lung. To be noted: 10 µM unless noted.
In assay [2] the test system is NCI-H226 lung. To be noted: 10 µM unless noted.
The test system of assay [3] is MDA-MB-231 breast. To be noted: 10 µM unless noted.
In assay [4] the test system is SF-268 CNS. To be noted: 10 µM unless noted.
Assay [5] concerns SF-539 CNS. The following applies: 10 µM unless noted.
For assay [6], the system named is HCT-15 colon. To be noted: 10 µM.
Assay [7] concerns HT29 colon. The following applies: 10 µM unless noted.
Assay [8] relates to SNB-75 CNS. The following applies: 10 µM unless noted.
Assay [9] concerns PC-3 prostate. To be noted: 10 µM unless noted.
Assay [10] relates to SK-MEL-5 melanoma. The following applies: 10 µM unless noted.
Assay [11] has as its system UACC-62 melanoma. The following applies: 10 µM unless noted.
Assay [12] relates to SK-MEL-28 melanoma. The following applies: 10 µM unless noted.
The test system of assay [13] is SN12C renal. The following applies: 10 µM unless noted.
Assay [14] has as its system ACHN renal. The following applies: 10 µM unless noted.
Assay [15] has as its system OVCAR-8 ovarian. To be noted: 10 µM unless noted.
Assay [16] has as its system OVCAR-3 ovarian. To be noted: 10 µM unless noted.
The test system of assay [17] is NCI/ADR-RES ovarian. To be noted: 10 µM unless noted.
The subject of assay [18] is MDA-MB-435 melanoma. To be noted: 10 µM unless noted.
The test system of assay [19] is MCF7 breast. The following applies: 10 µM unless noted.
For assay [20], the system named is KM12 colon. To be noted: 10 µM unless noted.

About 83,000 compounds went through this panel and 20% of them were active in at least one assay; those are over-represented in the sample as a whole.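 Growth was measured after 48 h exposure to one concentration of compound in 96-well plates. Values under 10 count as active.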 A number with no mark means an inactive call. The source made the active and inactive calls.

The record followed here is PubChem BioAssay (NCI).

On to `CC(=O)[O][Hg][c]1nc2c(c(=O)n(C)c(=O)n2C)n1C`, for which the growth in assay [1] was 106%; in [2] it was 108%; in assay [3], 102%; in [4], 110%; in assay [5], 104%; in assay [6], 107%. The growth in assay [7] is 95.6%; in [8] it was 77.8%; in [9] it was 93.7%; in assay [10] it was 90.8%; in [11], 96.3%; in assay [12], 90.1%. In addition, the growth in assay [13] was 104%; in assay [14] it was 112%; in [15], 95.2%; in assay [16] it was 110%; in assay [17], 114%; in [18], 92.4%. Further, the growth is 73.3% in assay [19] and 96.6% in [20].

For `C=CCN1C(=O)C(CC)(CCC(C)C)C(=O)NC1=S` (stereo not given), the growth in [1] is 105%; in [2] it was 104%; in assay [3], 108%; in assay [4], 109%; in assay [5], 111%; in assay [6] it was 105%. Moreover, the growth was 103% in [7]; 96.8% in assay [8]; 91.7% in assay [9]; 105% in [10]; 92.2% in [11]; 104% in assay [12]. Besides, the growth in assay [13] is 101%; in [14], 110%; in assay [15] it was 99.4%; in assay [16] it was 113%; in [17], 106%; in [18], 101%. In addition, the growth in [19] was 107%; in assay [20], 108%.

Take `O=[N+]([O-])c1ccc(F)c([N+](=O)[O-])c1F`: the growth is 111% in assay [1]; 100% in [2]; 113% in [3]; 103% in assay [4]; 105% in assay [5]; 116% in [6]. In addition, the growth in [7] is 103%; in [8], 116%; in [9], 89.3%; in [10], 103%; in assay [11], 107%; in [12] it was 116%. Moreover, the growth in [13] was 103%; in assay [14], 113%; in assay [15], 104%; in assay [16], 103%; in assay [17], 109%; in assay [18], 103%. The results for the growth in assay [19] and in assay [20] were 102% and 94.1%, respectively.

Regarding `C=CCc1ccc(OC(=O)Cc2ccccc2)c(OC)c1`, the growth was 93.8% in assay [1]; 95% in assay [2]; 106% in assay [3]; 107% in assay [4]; 97.8% in assay [5]; 103% in assay [6]. For the same compound, the growth in assay [7] is 115%; in [8], 76.3%; in [9] it was 100%; in assay [10] it was 102%; in assay [11] it was 114%; in [12] it was 106%. Besides, the growth in [13] is 99.5%; in assay [14] it was 110%; in assay [15], 109%; in assay [16], 110%; in assay [17], 105%; in assay [18], 107%. Also, the growth was 96% in [19] and 110% in assay [20].

As for `CC1(C)N=C(N)N=C(N)N1c1ccc(CCCCc2ccc(S(=O)(=O)F)cc2)cc1`, the growth is 39.4% in assay [1]; 36.8% in assay [2]; 46.7% in assay [3]; 30% in assay [4]; 28.6% in assay [5]; 36.8% in [6]. The growth in assay [7] was 8.88% (active); in [8], 63.7%; in assay [9], 12.5%; in assay [10] it was 19.3%; in assay [11], 19.8%; in [12], 47.7%. The growth in assay [13] is 26.8%; in assay [14], 39.2%; in assay [15], 24.3%; in [16] it was 33.2%; in assay [17] it was 113%; in assay [18], 18.9%. The growth in [19] was 2.82% (active); in assay [20] it was 17.1%.

`CCOC(=O)c1cnc(SCc2ccc(Cl)c(Cl)c2)nc1N1CC1`: the growth was 51.1% in [1]; 75.6% in assay [2]; 51.7% in assay [3]; 74.9% in assay [4]; 44.1% in assay [5]; 33.7% in [6]. Besides, the growth in [7] is 31.2%; in [8], 43.1%; in assay [9] it was 51.2%; in [10] it was 72.6%; in [11], 51.1%; in [12], 88.5%. The growth is 58.4% in assay [13]; 44.1% in assay [14]; 51.6% in [15]; 54.6% in assay [16]; 25.2% in assay [17]; 10.5% in assay [18]. The growth was 29.3% in assay [19] and 50.5% in assay [20].

Turning to `CC(=O)C1CCC2C3CC=C4CC(OC(=O)Cc5ccc(N(CCCl)CCCl)cc5)CCC4(C)C3CCC12C` (stereo not given), the growth in assay [1] was 96.6%; in assay [2] it was 94.6%; in assay [3], 112%; in [4], 93.7%; in [5], 79.5%; in [6], 99.5%. In addition, the growth in assay [7] was 83.2%; in [8], 93.7%; in assay [9], 86.2%; in assay [10] it was 94.5%; in [11], 91.4%; in assay [12], 107%. The growth was 96.6% in assay [13]; 100% in assay [14]; 103% in assay [15]; 99.6% in assay [16]; 96.2% in assay [17]; 111% in [18]. In addition, the growth in assay [19] and in assay [20] was 106% throughout.

In the case of `CC(C)[C@]12O[C@H]1[C@@H]1O[C@]13[C@]1(O[C@H]1C[C@H]1C4=C(CC[C@@]13C)C(=O)OC4)[C@@H]2OC(=O)OC(C)(C)C`, the growth is -28% (active) in assay [1]; 12.6% in assay [2]; 21.8% in assay [3]; -2.29% (active) in assay [4]; -20.2% (active) in assay [5]; 8.8% (active) in assay [6]. In addition, the growth in [7] is 1.27% (active); in [8], -60.5% (active); in assay [9], 19.8%; in assay [10], -2.1% (active); in [11], -51.4% (active); in assay [12], -1.69% (active). For the same compound, the growth in assay [13] was 20%; in assay [14], 9.88% (active); in [15] it was 16.8%; in assay [16] it was 5.42% (active); in assay [17], -2.52% (active); in [18], -73.6% (active). The growth in assay [19] was 18.5%; in [20], 2.1% (active).
